# Assay results: PubChem BioAssay (NCATS)
# Inconclusive results are not listed. Activity calls are given as the source filed them. The call rests on the fitted dose curve; in most records, active means well fitted inhibition curve with a large enough effect; inconclusive means small, poorly fitted or top-dose-only effect; inactive means flat fitted curve, though single readings scatter.
# Assay: P-glycoprotein substrates identified in KB-8-5-11 adenocarcinoma cell line, qHTS therapeutic library screen (AID 1346987); further: nearly all actives have a fitted effect of over 65% in size
# Conditions: KB-8-5-11 (P-gp overexpressing) viability, CellTiter-Glo, 72 h; series mostly up to 44.5 µM; activity change, negative = cytotoxicity: at the top concentration
# Method in brief: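 Steps: plate 500 KB-8-5-11 cells/well in DMEM + 10% FCS (colchicine removed); pin compounds in dose-response; incubate 72 h, 37 degree C, 5% CO2; add CellTiter-Glo, 5 min; read luminescence.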
# On the % scale 0 is the no-effect control and ±100 the full control effect; potency means the concentration at half of the fitted maximal effect.
SMILES,"activity change, negative = cytotoxicity",Potency
Nc1c(S(=O)(=O)c2ccccc2)c2nc3ccccc3nc2n1-c1ccc(F)cc1,-20.3% (inactive),
COc1cccc(CN(C(=O)CC(C)(C)C)[C@H]2C[C@H](C(=O)N3CCNCC3)N(Cc3ccc4c(c3)OCO4)C2)c1,-11.9% (inactive),
COC1CC(O[C@H]2CC[C@]3(C)C4CC[C@@]5(C)C(=O)[C@]4(CC[C@@H]3C2)CC[C@@H]5C2=CC(=O)OC2)OC(C)C1OC1OC(COC2OC(CO)C(O)C(O)C2O)C(O)C(O)C1O (some centres not stated),,2.19 µM (active)
CS(=O)(=O)NC(=O)CCC/C=C\C[C@H]1C(=O)C[C@@H](O)[C@@H]1/C=C/[C@H](O)COc1ccccc1,9.18% (inactive),
Cc1noc(-c2ccc(-c3ccc(CC(=O)O)cc3)cc2)c1NC(=O)O[C@H](C)c1ccccc1Cl,-16.1% (inactive),
COc1ccc(CN2CCN(CCCSc3cc(C(C)(C)C)c(O)c(C(C)(C)C)c3)CC2)c(OC)c1OC,-16.1% [at 9.29 µM] (inactive),
COC(=O)CC[C@@H](C)C1CCC2C3CCC4C[C@H](OC(C)=O)CCC4(C)C3C[C@H](O)C21C (some centres not stated),-7.52% (inactive),
C=C1C(=O)OC2CC(C)C(CCC(C)O)=CCC12 (configuration not stated),-13.4% (inactive),
C=C(C)C(=O)OC1CC2(C)OC(=CC2=O)C(=C)CC2OC(=O)C(=C)C12 (configuration not stated),,10.1 µM (active)
CO/N=C(\C(=O)N[C@@H]1C(=O)N2C(C(=O)OCOC(=O)C(C)(C)C)=C(/C=C\c3scnc3C)CS[C@H]12)c1csc(N)n1,11.4% (inactive),
CCC(CC)C(c1ccc(Nc2nc3ccccc3s2)cc1)n1cncn1 (configuration not stated),,23.1 µM (active)
CCC/C=C\C=C/CCc1cc(O)c([C@@H]2O[C@H](CO)[C@@H](O)[C@H](O)[C@H]2O)c(O)c1C(=O)OC,-5.96% [at 17.3 µM] (inactive),
